Residue numbers refer to the chain shown, from its start.
How the values were obtained:
Experiment in all cases: protein-binding microarray (PBM); PBM: ~300 nM protein, 6 mM HEPES pH 7.8, 80 mM KCl, 0.5 mM EDTA, 0.5 mM EGTA, 6% glycerol, 35 ng/ul poly-dIdC, 1% milk, 1 h, room temperature; Ap Aiptasia and Nv Nematostella (sea anemones) / Co Capsaspora / Aq Amphimedon (sponge) / Dm Drosophila / Hu human; RHD is the Rel homology domain; high values mean tight binding
Conditions in all cases: dsDNA, one strand shown
GST-Ap-NF-kB RHD = molecular target: T1, GST-Ap-NF-kB RHD (Exaiptasia pallida (Aiptasia), UniProt A0A913YAJ5 2-422)
T1 sequence: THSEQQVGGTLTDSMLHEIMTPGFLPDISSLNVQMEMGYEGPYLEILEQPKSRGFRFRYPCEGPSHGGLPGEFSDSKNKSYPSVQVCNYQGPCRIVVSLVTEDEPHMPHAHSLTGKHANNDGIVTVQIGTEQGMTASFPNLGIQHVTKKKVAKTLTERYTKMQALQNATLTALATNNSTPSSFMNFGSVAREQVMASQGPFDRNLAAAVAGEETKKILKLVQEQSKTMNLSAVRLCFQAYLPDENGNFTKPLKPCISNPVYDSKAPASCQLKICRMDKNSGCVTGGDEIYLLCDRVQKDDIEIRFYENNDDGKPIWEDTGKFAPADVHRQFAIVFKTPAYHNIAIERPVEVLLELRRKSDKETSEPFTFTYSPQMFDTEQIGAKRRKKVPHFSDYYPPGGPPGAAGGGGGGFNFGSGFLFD

[1] = molecular target: T2, GST-Nv-NF-kB (Cys allele) (Nematostella vectensis, UniProt E5G601 2-411)
T2 sequence: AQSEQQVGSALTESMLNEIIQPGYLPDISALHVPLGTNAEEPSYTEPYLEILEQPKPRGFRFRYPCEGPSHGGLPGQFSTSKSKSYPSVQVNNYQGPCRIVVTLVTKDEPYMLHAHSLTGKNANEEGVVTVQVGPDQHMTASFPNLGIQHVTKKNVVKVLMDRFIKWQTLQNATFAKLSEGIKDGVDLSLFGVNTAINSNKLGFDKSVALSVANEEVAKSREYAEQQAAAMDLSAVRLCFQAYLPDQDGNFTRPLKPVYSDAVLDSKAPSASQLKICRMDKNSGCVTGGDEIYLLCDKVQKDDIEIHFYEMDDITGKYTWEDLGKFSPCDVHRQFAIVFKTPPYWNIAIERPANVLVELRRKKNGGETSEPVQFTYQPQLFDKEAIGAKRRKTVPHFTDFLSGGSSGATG

[2] = molecular target: T3, GST-Nv-NF-kB (Ser allele) (Nematostella vectensis, UniProt A7UNT2 2-411)
T3 sequence: T2 sequence with Q21R, C66S, S207N, E215Q, V217A, E225K, A268E, D399E

GST-Co-NF-kB = molecular target: T4, GST-Co-NF-kB (Capsaspora owczarzaki, UniProt F1ARL5 200-546)
T4 sequence: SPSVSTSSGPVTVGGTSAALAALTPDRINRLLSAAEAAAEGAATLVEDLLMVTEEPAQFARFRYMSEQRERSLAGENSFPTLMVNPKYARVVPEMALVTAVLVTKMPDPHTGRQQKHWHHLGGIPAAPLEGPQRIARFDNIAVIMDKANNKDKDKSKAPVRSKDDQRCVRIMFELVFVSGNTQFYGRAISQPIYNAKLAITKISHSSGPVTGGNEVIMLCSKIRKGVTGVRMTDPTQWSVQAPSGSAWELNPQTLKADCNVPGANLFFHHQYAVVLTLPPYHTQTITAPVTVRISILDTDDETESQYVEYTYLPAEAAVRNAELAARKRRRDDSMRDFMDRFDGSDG

GST-Dm-Relish = molecular target: T5, GST-Dm-Relish (Drosophila melanogaster, UniProt Q94527 99-473)
T5 sequence: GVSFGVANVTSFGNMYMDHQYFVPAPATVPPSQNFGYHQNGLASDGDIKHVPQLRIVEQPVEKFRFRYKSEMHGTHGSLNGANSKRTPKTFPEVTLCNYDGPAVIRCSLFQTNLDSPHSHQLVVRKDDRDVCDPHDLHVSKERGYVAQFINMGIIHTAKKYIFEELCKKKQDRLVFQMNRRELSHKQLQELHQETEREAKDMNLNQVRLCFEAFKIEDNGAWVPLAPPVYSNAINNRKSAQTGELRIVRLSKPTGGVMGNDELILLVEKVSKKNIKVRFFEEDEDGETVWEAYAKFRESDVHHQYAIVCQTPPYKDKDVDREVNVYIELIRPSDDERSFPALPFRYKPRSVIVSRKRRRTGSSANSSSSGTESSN

GST-Aq-NF-kB = molecular target: T6, GST-Aq-NF-kB (Amphimedon queenslandica, UniProt A9Y5G7 2-389)
T6 sequence: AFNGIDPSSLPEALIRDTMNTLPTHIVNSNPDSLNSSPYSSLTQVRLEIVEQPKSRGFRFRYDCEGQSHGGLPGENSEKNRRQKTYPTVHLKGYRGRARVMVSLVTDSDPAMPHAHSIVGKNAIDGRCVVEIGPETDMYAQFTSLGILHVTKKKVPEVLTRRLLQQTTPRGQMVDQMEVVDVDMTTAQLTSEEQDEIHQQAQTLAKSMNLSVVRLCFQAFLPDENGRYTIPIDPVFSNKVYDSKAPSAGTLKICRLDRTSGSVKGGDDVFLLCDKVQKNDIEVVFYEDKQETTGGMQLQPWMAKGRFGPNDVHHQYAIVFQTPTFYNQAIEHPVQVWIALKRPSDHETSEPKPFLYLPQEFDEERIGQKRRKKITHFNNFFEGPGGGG

GST-Hu-p50 = GST-Hu-p50 (Homo sapiens, UniProt P19838 7-356)
GST-Hu-p50, sequence (P19838 7-356): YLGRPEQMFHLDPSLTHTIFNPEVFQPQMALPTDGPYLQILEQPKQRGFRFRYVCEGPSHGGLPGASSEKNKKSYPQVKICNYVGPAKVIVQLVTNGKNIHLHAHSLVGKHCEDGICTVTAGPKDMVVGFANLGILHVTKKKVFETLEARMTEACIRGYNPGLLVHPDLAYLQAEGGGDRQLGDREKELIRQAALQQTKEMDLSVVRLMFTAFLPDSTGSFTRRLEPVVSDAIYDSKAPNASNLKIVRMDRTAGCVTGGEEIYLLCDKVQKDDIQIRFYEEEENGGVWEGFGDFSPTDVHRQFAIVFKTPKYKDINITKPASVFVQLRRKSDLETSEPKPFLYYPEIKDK

“CCGATTAACATCAACTACCCCCCTGATGTTAATCGGGTCTTGATTCGCTTGACGCTGCTG” was tested, and the binding signal (GST-Ap-NF-kB RHD) was 4.79 z-score, the binding signal [1] was 2.46 z-score and the binding signal [2] was 3.11 z-score. For the same sequence, the binding signal (GST-Co-NF-kB) was 4.43 z-score, the binding signal (GST-Dm-Relish) was 3.4 z-score and the binding signal (GST-Aq-NF-kB) was 3.98 z-score. It also gave a binding signal (GST-Hu-p50) of 3.1 z-score.

“CCGATTAACATCAGGAATTACCCTGATGTTAATCGGGTCTTGATTCGCTTGACGCTGCTG” was tested, and the binding signal (GST-Ap-NF-kB RHD) was 4.56 z-score, the binding signal [1] was 7.58 z-score and the binding signal [2] was 4.97 z-score. The binding signal (GST-Co-NF-kB) was 2.62 z-score, the binding signal (GST-Dm-Relish) was 6.61 z-score and the binding signal (GST-Aq-NF-kB) was 8.34 z-score. It also gave a binding signal (GST-Hu-p50) of 4.51 z-score.

In the case of “CCGATTAACATCAGGCAATCCCCTGATGTTAATCGGGTCTTGATTCGCTTGACGCTGCTG”, the binding signal (GST-Ap-NF-kB RHD) is reported as 7.27 z-score, the binding signal [1] is reported as 7.19 z-score and the binding signal [2] is reported as 6.86 z-score. It also gave a binding signal (GST-Co-NF-kB) of 1.6 z-score, a binding signal (GST-Dm-Relish) of 6.78 z-score and a binding signal (GST-Aq-NF-kB) of 7.01 z-score. It also gave a binding signal (GST-Hu-p50) of 5.39 z-score.

“CCGATTAACATCAGGGAAACACCTGATGTTAATCGGGTCTTGATTCGCTTGACGCTGCTG” was tested, and the binding signal (GST-Ap-NF-kB RHD) was 5.49 z-score, the binding signal [1] was 6.62 z-score and the binding signal [2] was 6.01 z-score. For the same sequence, the binding signal (GST-Co-NF-kB) was 2.74 z-score, the binding signal (GST-Dm-Relish) was 6.92 z-score and the binding signal (GST-Aq-NF-kB) was 7.75 z-score. The binding signal (GST-Hu-p50) was 5.15 z-score.

“CCGATTAACATCACCCGCCCCCCTGATGTTAATCGGGTCTTGATTCGCTTGACGCTGCTG” showed a binding signal (GST-Ap-NF-kB RHD) of 4.08 z-score, a binding signal [1] of 4.08 z-score and a binding signal [2] of 2.95 z-score. It also gave a binding signal (GST-Co-NF-kB) of 4.02 z-score, a binding signal (GST-Dm-Relish) of 4.78 z-score and a binding signal (GST-Aq-NF-kB) of 4.22 z-score. The binding signal (GST-Hu-p50) was 3.85 z-score.

Work on “CCGATTAACATCAGCAATTCCCCTGATGTTAATCGGGTCTTGATTCGCTTGACGCTGCTG” yielded a binding signal (GST-Ap-NF-kB RHD) of 7.03 z-score, a binding signal [1] of 7.8 z-score and a binding signal [2] of 9.25 z-score. The binding signal (GST-Co-NF-kB) was 5.7 z-score, the binding signal (GST-Dm-Relish) was 3.8 z-score and the binding signal (GST-Aq-NF-kB) was 5.36 z-score. It also gave a binding signal (GST-Hu-p50) of 6.4 z-score.

“CCGATTAACATCACAGAATCCCCTGATGTTAATCGGGTCTTGATTCGCTTGACGCTGCTG” was tested, and the binding signal (GST-Ap-NF-kB RHD) was 8.13 z-score, the binding signal [1] was 8.87 z-score and the binding signal [2] was 11.1 z-score. For the same sequence, the binding signal (GST-Co-NF-kB) was 3.42 z-score, the binding signal (GST-Dm-Relish) was 7.58 z-score and the binding signal (GST-Aq-NF-kB) was 6.21 z-score. It also gave a binding signal (GST-Hu-p50) of 6.89 z-score.

Sequence “CCGATTAACATCACACAATCCCCTGATGTTAATCGGGTCTTGATTCGCTTGACGCTGCTG” has a binding signal (GST-Ap-NF-kB RHD) of 6.64 z-score, a binding signal [1] of 6.65 z-score and a binding signal [2] of 8.71 z-score. The binding signal (GST-Co-NF-kB) was 2.94 z-score, the binding signal (GST-Dm-Relish) was 3.98 z-score and the binding signal (GST-Aq-NF-kB) was 4.86 z-score. The binding signal (GST-Hu-p50) was 5.87 z-score.

“CCGATTAACATCAGCAAATTCCCTGATGTTAATCGGGTCTTGATTCGCTTGACGCTGCTG” gave a binding signal (GST-Ap-NF-kB RHD) of 3.17 z-score, a binding signal [1] of 5.15 z-score and a binding signal [2] of 5.81 z-score. The binding signal (GST-Co-NF-kB) was 2.77 z-score, the binding signal (GST-Dm-Relish) was 4.19 z-score and the binding signal (GST-Aq-NF-kB) was 4.34 z-score. The binding signal (GST-Hu-p50) was 4.19 z-score.

In the case of “CCGATTAACATCAGGGGAACACCTGATGTTAATCGGGTCTTGATTCGCTTGACGCTGCTG”, the binding signal (GST-Ap-NF-kB RHD) is reported as 6.84 z-score, the binding signal [1] is reported as 6.62 z-score and the binding signal [2] is reported as 6.14 z-score. It also gave a binding signal (GST-Co-NF-kB) of 5.77 z-score, a binding signal (GST-Dm-Relish) of 9.19 z-score and a binding signal (GST-Aq-NF-kB) of 7.92 z-score. It also gave a binding signal (GST-Hu-p50) of 4.87 z-score.

Sequence “CCGATTAACATCAGGGGGACTAATGATGTTAATCGGGTCTTGATTCGCTTGACGCTGCTG” has a binding signal (GST-Ap-NF-kB RHD) of 5.06 z-score, a binding signal [1] of 4.36 z-score and a binding signal [2] of 4.4 z-score. It also gave a binding signal (GST-Co-NF-kB) of 4.79 z-score, a binding signal (GST-Dm-Relish) of 2.76 z-score and a binding signal (GST-Aq-NF-kB) of 4.27 z-score. It also gave a binding signal (GST-Hu-p50) of 3.8 z-score.

“CCGATTAACATCAGGCATTCCCCTGATGTTAATCGGGTCTTGATTCGCTTGACGCTGCTG” was tested, and the binding signal (GST-Ap-NF-kB RHD) was 6.9 z-score, the binding signal [1] was 8.51 z-score and the binding signal [2] was 7.12 z-score. For the same sequence, the binding signal (GST-Co-NF-kB) was 3.19 z-score, the binding signal (GST-Dm-Relish) was 7.67 z-score and the binding signal (GST-Aq-NF-kB) was 7.93 z-score. It also gave a binding signal (GST-Hu-p50) of 5.74 z-score.
